Screen size: about 1,100 compounds; about 940 (85%) were called active. So high a share suggests a set chosen from earlier hits. Only a sample is shown. A number with no mark means an inactive call.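 How the source made its calls: active means inhibition exceeding 3 SD of buffer-only control wells (cut at about 26% in these data); inactive means the rest.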
Assay: M3R calcium signalling without RGS4 expression – cell-based, HEK293 M3R, non-induced RGS4, Fluo-4 calcium, counter-screen for RGS4 activator project, primary screen (AID 602283);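 further: percent drop in integrated peak-minus-baseline over baseline Fluo4 ratio after carbachol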
Conditions: HEK293 M3R non-induced RGS4, Fluo4 calcium flux, at 10 µM, active compounds read high, after carbachol challenge at its EC90

Row | Structure (SMILES) | inhibition
1 | CC(C)C(c1nnnn1CCc1ccccc1)N1CCN(C(=O)c2ccco2)CC1 (stereo not given) | 25.8% (active)
2 | C#CC(CCN1CCCCC1)(OC)c1ccccc1 (stereo not given) | 63.8% (active)
3 | COc1ccc(-c2cc(C(=O)N(C)Cc3ccccc3)c3ccccc3n2)cc1 | 72.3% (active)
4 | O=C(CN1CCCCCC1)Nc1ccc(S(=O)(=O)N2CCCCC2)cc1 | 83.8% (active)
5 | COc1ccc(CN2CCCC(C(=O)c3ccc(Cl)cc3)C2)cc1Cn1cncn1 (stereo not given) | 68.8% (active)
6 | CCc1ccccc1NC(=O)[C@@H]1CCC(=O)N1C1OC(=O)c2c1ccc(OC)c2OC (stereo not given in full) | 0% [the number is a placeholder, only the call stands]
7 | CN(C)c1ccc(/C=C2\NC(=S)N(Cc3ccccc3)C2=O)cc1 | 62.8% (active)
8 | Cc1ccc(OCCCCN2CCCCC2)c(Br)c1 | 0% [the number is a placeholder, only the call stands]
9 | S=c1[nH]nc(-c2ccc(Cl)cc2)n1CC1CCCO1 (stereo not given) | 0% [the number is a placeholder, only the call stands]
10 | COc1cc(/C=C(\C#N)c2nc3ccccc3[nH]2)ccc1O | 61.3% (active)
11 | CCC1C=C(c2ccccc2)C=CN=C1N(CC)CC (stereo not given) | 83.8% (active)
12 | CN1CCN(C(=O)N2c3ccccc3CCc3ccccc32)CC1 | 57.3% (active)
13 | COc1ccc(C(=O)NC2CCCc3c2cnn3-c2cccc(C)c2C)c(OC)n1 (stereo not given) | 64.8% (active)
14 | OC(CN=c1sc2ccccc2n1CC(O)COc1ccccc1)COc1ccccc1 (stereo not given) | 92.8% (active)
15 | CCOC(=O)c1c(NC(=O)NC(C)(C)C)sc2c1CCN(C)C2 | 0% [the number is a placeholder, only the call stands]
16 | COc1cccc(-c2cc3nc4c(c(N5CCC6(CC5)OCCO6)n3n2)CCCC4)c1 | 31.8% (active)
17 | Cc1ccc(C)c(N2CCN(C(=O)CCCn3c(=O)c4cccn4c4cccnc43)CC2)c1 | 55.3% (active)
18 | CCOC(=O)C1=C(NC(=S)NC(=O)c2ccccc2)c2ccccc2CC1(C)C | 61.3% (active)
19 | CN(C)CCOc1ccc(Cl)cc1C(C)(C)C | 47.8% (active)
20 | OCCC1CN(Cc2ccc3nsnc3c2)CCN1C1CCCC1 (stereo not given) | 43.8% (active)
21 | N=c1c2c3c(sc2nc2n1CCCCC2)CCCC3 | 55.8% (active)
22 | CN(C)S(=O)(=O)N1CCC(Oc2cccc(C(=O)NCCCC3CCCC3)c2)CC1 | 61.8% (active)
23 | O=C(Cn1c(N2CCN(C/C=C/c3ccccc3)CC2)nc2ccccc21)c1ccccc1 | 91.8% (active)
24 | Cc1nc(N2CCN(c3ccccn3)CC2)c2c(C)c(C(=O)Nc3ccc(F)cc3)sc2n1 | 72.8% (active)
25 | Cc1cc2oc3ccc(NCCC4CCCN4C)cc3c(=O)c2cc1C (stereo not given) | 87.8% (active)

Row | Structure (SMILES) | inhibition
26 | CCCN(CCc1ccccc1)C1CCc2c(O)cccc2C1 (stereo not given) | 34.8% (active)
27 | CCC1CCCCN1CCCNC(=O)c1cc2c(Cl)nc3ccccc3c2s1 (stereo not given) | 71.8% (active)
28 | COc1cccc(CNC(=O)CCC2CCCN(Cc3ccc(OC(F)F)cc3)C2)c1 (stereo not given) | 83.8% (active)
29 | O=C(c1cccs1)C1C(c2ccc(Br)cc2)NC(=S)NC1(O)C(F)(F)F (stereo not given) | 90.8% (active)
30 | CCOc1ccc(C(CC(=O)O)NC(=O)COc2ccccc2)cc1 (stereo not given) | 0% [the number is a placeholder, only the call stands]
31 | Cc1ccc(C)c(N2CCN(C(=O)CCCCCn3c(=S)[nH]c4ccc(N5CCOCC5)cc4c3=O)CC2)c1 | 52.8% (active)
32 | COc1ccc(CN(C)C(=O)c2cc(-c3ccc(C)cc3C)nc3ccccc23)c(OC)c1OC | 51.3% (active)
33 | COc1ccccc1C(CNC(=O)c1cccc(NS(=O)(=O)c2ccc(Br)cc2)c1)N(C)C (stereo not given) | 51.3% (active)
34 | Cc1oc2c(F)c(F)c(F)c(F)c2c1S(=O)(=O)Nc1cccc(C(F)(F)F)c1 | 88.8% (active)
35 | Cc1nn(C)cc1N1C(=O)c2cccc3c(N)ccc(c23)C1=O | 101% (active)
36 | COc1ccc(C(=O)Nc2nc(-c3ccc(S(=O)(=O)N4CCOCC4)cc3)cs2)cc1 | 36.3% (active)
37 | O=S(=O)(c1ccc(Br)cc1)n1ccc2ccccc21 | 36.8% (active)
38 | Oc1ccccc1N1CCN(c2ncnc3sc(-c4ccccc4)cc23)CC1 | 26.3% (active)
39 | Cc1cccc(-c2nc3ccc(C(=O)NCCN4CCN(C)CC4)cc3nc2-c2cccc(C)c2)c1 | 93.8% (active)
40 | COc1cccc(/C=N/Nc2cc(C)nc(-c3ccccc3O)n2)c1O | 85.8% (active)
41 | Cc1ccnc(SCCn2c(N(C)Cc3ccccc3)nc3c2c(=O)n(C)c(=O)n3C)n1 | 28.3% (active)
42 | Cc1ccc(OS(=O)(=O)c2ccc(-c3csc(C)n3)s2)c(C)c1 | 33.8% (active)
43 | COc1ccc(/C=C(\C#N)c2c[nH]c3ccccc23)cc1 | 70.8% (active)
44 | Cc1ccc(SCC(=O)c2cc(C)c(OC(=S)N(C)C)c(C)c2)cc1 | 42.8% (active)
45 | COC(=O)c1ccc(CN2CCC(CO)(Cc3ccc(OC)cc3)CC2)cc1 | 70.8% (active)
46 | Cc1ccc(N2C(=O)CC(Nc3cccc4ccccc34)C2=O)cc1 (stereo not given) | 0% [the number is a placeholder, only the call stands]
47 | CCCCCC(O)(CCN1CCCCC1)c1ccccc1 (stereo not given) | 95.3% (active)
48 | Cc1ccccc1C(OCCN(C)C)C1CCCCC1 (stereo not given) | 95.3% (active)
49 | CCc1c(C)sc(NC(=O)c2ccc(Br)o2)c1C(=O)OC | 0% [the number is a placeholder, only the call stands]
50 | Cc1cccc(-c2nc(Nc3ccc(O)cc3)c3ccccc3n2)c1 | 35.3% (active)

From PubChem BioAssay AID602283 (Johns Hopkins Ion Channel Center, 2012)
